Data as given in the supplement of paper PMC11732987, “Enantioselective OTUD7B fragment discovery through chemoproteomics screening and high-throughput optimisation” (Communications Chemistry, 2025).

Legend:
Assay in all cases: log2 ratio of Biotin-Ahx-Ub-VS probe labelling (fragment/DMSO); higher = less target engagement (more negative = stronger competition), active = hit call of the paper (q ≤ 0.05, log2 ratio ≤ -1)
Conditions in all cases: compound concentration: 200 uM; treatment time: 3 h
[1] = target: T1, USP19 (UniProt O94966)
T1 sequence (whole entry): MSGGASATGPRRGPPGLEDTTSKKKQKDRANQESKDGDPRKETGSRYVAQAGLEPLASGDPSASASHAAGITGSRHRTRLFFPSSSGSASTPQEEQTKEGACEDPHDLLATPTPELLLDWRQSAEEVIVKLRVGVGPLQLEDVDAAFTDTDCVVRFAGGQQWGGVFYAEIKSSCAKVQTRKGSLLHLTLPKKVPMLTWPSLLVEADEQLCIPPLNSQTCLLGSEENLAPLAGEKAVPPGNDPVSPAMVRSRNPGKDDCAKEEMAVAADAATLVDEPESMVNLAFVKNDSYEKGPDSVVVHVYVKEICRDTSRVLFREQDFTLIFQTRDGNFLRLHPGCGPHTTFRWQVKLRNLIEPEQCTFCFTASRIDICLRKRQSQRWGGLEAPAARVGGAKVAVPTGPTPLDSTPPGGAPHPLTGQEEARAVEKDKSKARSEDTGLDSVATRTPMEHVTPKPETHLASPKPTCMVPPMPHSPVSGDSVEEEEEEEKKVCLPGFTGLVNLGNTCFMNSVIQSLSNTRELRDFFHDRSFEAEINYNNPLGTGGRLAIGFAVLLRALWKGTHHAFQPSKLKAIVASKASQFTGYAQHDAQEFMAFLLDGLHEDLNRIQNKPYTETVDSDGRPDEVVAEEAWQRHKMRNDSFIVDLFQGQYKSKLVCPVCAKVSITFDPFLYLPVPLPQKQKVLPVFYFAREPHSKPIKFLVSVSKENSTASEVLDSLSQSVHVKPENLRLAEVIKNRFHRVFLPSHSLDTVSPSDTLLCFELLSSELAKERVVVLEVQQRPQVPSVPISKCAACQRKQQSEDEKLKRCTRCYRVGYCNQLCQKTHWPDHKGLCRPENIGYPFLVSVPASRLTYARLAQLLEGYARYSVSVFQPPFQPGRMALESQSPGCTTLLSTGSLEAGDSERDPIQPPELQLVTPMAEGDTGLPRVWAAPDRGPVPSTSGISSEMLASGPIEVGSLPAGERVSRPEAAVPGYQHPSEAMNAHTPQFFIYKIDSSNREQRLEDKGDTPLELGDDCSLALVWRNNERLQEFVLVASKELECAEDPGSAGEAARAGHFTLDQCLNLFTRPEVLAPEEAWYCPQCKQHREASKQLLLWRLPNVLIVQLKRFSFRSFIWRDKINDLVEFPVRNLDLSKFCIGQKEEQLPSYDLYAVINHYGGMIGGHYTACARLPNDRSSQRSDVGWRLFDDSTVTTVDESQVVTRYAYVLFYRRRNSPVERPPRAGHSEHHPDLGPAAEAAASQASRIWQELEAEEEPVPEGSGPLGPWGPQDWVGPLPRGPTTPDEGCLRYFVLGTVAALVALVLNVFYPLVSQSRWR
Summary of the method: (§1)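 Using Biotin-Ahx-Ub-VS at 0.5 µM final for 1 h, DUBs were labelled in HEK293T lysate (495 µg per sample) that had first been treated in triplicate with fragment at 200 µM or vehicle for 3 h. NeutrAvidin enrichment, LysC and trypsin digestion and diaPASEF LC-MS/MS followed. Spectronaut label-free quantities were global-median-normalised. Values are average log2 fragment/vehicle ratios by unpaired t-test, using proteins with ≥2 unique peptides.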

[2] = target: T2, USP22 (UniProt Q9UPT9)
T2 sequence (whole entry): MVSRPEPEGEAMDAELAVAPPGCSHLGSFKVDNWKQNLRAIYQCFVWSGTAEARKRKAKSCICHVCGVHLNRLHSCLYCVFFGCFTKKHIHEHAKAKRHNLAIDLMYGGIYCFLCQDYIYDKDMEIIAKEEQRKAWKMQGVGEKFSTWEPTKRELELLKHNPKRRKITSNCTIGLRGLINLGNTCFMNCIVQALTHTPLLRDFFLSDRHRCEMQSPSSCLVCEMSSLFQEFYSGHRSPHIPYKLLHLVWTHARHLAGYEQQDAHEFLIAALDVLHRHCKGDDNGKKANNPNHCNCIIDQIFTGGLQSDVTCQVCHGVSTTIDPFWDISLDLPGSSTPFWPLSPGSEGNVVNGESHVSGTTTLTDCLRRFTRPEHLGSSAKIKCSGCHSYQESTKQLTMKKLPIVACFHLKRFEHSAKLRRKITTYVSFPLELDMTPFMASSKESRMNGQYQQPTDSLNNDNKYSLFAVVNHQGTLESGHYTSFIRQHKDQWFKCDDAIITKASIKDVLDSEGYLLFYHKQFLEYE
Summary of the method: as §1

[3] = target: USP24 (UniProt Q9UPU5)
Summary of the method: as §1

[4] = target: T3, USP25 (UniProt Q9UHP3)
T3 sequence (whole entry): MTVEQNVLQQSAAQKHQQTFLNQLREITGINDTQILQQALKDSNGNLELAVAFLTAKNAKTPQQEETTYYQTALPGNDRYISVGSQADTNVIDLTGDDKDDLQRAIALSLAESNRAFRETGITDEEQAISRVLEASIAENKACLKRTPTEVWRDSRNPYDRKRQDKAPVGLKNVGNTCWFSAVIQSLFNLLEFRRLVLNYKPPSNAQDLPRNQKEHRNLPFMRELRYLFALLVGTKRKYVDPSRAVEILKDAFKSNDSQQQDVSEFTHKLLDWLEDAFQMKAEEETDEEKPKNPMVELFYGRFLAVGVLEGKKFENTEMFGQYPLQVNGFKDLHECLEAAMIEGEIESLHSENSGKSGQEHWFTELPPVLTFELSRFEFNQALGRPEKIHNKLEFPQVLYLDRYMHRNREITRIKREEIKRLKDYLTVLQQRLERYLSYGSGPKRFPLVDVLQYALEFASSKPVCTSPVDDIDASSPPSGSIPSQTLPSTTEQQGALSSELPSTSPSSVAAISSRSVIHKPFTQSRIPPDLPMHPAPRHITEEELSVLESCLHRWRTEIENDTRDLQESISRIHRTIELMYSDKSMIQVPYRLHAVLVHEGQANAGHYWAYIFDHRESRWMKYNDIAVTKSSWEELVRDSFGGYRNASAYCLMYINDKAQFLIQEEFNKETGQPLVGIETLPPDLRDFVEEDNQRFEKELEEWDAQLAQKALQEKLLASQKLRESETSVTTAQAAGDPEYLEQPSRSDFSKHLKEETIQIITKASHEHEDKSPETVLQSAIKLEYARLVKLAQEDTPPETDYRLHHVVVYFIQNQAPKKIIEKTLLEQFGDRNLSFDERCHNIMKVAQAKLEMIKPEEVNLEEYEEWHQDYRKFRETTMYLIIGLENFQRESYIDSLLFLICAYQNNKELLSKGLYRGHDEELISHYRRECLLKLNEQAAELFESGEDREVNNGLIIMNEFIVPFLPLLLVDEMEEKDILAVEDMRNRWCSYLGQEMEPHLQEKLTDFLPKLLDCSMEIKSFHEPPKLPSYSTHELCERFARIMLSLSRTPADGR
Summary of the method: as §1

[5] = target: T4, USP28 (UniProt Q96RU2)
T4 sequence (whole entry): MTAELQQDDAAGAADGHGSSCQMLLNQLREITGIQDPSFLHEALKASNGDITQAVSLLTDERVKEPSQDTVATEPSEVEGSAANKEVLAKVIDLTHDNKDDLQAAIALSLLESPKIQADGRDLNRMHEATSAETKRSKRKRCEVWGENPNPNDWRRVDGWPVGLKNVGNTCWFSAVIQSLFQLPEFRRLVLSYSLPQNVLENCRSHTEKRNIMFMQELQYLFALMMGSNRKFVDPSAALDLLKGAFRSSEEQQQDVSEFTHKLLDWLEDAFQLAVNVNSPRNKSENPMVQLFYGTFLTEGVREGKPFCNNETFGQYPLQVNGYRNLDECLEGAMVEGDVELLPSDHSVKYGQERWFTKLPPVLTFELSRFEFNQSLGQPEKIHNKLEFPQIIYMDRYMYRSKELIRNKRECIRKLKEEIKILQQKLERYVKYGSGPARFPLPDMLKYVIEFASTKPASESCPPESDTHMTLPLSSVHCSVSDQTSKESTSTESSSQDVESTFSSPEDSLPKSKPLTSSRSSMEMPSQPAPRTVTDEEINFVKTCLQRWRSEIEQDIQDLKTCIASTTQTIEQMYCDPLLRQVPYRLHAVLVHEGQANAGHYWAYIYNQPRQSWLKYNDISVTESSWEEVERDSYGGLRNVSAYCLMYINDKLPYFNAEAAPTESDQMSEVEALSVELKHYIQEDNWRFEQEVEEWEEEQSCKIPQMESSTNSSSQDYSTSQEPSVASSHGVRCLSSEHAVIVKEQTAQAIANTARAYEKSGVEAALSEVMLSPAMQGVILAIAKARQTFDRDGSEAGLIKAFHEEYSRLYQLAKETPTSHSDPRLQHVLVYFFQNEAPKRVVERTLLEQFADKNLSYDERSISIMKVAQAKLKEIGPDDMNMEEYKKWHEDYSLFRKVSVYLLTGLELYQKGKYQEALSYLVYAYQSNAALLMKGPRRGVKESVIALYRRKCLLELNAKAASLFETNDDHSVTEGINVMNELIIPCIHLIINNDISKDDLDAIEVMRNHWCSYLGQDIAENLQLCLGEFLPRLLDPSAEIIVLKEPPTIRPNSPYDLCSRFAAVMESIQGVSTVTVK
Summary of the method: as §1

Measured: log2 ratio of Biotin-Ahx-Ub-VS probe labelling

Chain of USP24 (Q9UPU5 whole entry): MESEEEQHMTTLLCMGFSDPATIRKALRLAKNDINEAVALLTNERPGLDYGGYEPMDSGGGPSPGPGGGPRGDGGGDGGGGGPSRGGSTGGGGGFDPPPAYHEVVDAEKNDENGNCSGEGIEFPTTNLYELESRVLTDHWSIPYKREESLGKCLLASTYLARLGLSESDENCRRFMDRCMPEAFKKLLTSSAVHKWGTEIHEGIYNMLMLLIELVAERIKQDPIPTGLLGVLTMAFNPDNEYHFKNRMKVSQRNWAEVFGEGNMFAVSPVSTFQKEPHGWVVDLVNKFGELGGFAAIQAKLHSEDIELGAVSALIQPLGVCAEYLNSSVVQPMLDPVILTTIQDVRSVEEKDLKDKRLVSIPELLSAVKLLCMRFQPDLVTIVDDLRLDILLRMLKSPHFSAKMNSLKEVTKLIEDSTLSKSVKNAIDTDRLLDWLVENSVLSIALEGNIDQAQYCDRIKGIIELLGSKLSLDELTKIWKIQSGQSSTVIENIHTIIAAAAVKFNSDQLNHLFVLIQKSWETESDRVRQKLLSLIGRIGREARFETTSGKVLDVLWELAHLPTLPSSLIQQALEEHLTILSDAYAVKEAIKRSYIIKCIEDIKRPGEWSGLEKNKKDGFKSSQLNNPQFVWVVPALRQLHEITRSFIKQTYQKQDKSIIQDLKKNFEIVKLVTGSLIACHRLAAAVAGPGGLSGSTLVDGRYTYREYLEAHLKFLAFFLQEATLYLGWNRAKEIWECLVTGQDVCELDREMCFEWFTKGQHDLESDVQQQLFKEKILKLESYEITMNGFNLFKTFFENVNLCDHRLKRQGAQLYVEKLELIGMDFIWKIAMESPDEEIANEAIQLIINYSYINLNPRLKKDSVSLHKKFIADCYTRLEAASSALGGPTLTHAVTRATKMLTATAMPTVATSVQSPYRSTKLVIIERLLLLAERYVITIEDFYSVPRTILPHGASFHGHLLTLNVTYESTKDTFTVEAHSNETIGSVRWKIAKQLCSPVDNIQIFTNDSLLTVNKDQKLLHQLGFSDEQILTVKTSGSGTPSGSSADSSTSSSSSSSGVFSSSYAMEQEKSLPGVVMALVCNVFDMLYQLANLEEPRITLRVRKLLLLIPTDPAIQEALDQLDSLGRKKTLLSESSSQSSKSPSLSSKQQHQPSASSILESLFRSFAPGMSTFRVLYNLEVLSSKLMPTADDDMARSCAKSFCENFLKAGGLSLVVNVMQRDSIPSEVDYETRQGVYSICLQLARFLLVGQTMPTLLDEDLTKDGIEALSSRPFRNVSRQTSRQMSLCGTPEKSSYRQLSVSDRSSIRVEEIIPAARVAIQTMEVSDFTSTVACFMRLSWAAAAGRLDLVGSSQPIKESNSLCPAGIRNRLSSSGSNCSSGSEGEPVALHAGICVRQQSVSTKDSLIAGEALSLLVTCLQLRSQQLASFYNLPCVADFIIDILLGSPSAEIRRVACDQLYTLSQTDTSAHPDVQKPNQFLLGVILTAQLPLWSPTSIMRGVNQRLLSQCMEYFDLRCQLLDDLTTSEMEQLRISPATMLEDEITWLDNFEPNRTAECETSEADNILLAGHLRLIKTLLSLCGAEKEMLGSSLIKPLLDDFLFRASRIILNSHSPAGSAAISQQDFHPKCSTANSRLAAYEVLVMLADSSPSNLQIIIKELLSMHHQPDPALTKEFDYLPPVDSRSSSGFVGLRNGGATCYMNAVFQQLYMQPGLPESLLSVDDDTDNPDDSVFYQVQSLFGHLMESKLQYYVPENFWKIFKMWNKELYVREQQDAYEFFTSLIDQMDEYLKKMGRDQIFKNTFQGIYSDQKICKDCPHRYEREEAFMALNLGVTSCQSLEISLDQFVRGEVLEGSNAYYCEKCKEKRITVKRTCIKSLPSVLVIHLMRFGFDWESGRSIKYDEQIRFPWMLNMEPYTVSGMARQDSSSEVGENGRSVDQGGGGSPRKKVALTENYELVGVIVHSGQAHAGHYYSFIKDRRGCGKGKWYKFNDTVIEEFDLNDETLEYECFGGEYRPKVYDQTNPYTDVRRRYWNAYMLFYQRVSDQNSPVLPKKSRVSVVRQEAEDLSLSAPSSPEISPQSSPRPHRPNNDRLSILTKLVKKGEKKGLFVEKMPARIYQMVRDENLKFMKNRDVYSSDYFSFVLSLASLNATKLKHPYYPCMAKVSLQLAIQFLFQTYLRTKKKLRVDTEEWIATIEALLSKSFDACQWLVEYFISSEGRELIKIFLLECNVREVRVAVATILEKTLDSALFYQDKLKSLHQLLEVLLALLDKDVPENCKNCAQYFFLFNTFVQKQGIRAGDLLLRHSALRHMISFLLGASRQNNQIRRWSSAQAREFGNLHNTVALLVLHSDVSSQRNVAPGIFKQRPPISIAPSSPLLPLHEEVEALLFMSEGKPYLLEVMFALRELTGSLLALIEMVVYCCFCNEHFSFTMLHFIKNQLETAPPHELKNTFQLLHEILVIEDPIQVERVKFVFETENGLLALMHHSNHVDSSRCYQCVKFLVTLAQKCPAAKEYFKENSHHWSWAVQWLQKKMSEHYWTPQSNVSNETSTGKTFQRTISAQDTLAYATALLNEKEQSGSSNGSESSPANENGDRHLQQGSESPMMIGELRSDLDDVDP

O=C(CCl)N1CCC(OCc2ccccc2F)CC1
inactive: [1] -0.0583 | [2] -0.181 | [3] -0.486 | [4] -0.163 | [5] -0.161
